DAX1 inh-1: DAX1 (NR0B1) inhibitors, primary screen, cell-based, HEK293, Gal4-DAX1, luciferase luminescence; HEK293 Gal4-DAX1 luciferase reporter; inhibition, % at 6.75 µM; AID 504766, 2011; Nuclear receptor subfamily 0 group B member 1 (Homo sapiens), P51843; hit rate 0.99% among 340,000;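 active = inhibition above the mean over all tested compounds plus 3 SD, cut at about 4.2% in these data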;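 also: 0% = DAX1-transfected cells with DMSO and 100% = empty-vector control cells with DMSO; inhibition shows as a rise in luminescence from relieved DAX1 repression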
Target sequence (P51843 207-470 limits assumed): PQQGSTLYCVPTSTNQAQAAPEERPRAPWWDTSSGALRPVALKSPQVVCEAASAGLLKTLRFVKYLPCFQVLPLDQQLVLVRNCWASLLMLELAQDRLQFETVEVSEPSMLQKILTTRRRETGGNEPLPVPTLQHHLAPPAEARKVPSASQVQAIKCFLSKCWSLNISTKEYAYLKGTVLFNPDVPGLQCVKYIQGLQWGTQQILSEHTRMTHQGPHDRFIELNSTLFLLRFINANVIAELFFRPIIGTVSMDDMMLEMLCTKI
hcDAF12 agonist: H. contortus DAF-12 nuclear receptor activators, primary screen, cell-based, luminescence, HEK293, lit1-tk-luc reporter; activation, % at 6.8 µM; hit rate 1.4% among 370,000; AID 652067, 2013; HEK293 hcDAF-12 lit1-tk-luc reporter; 0% DMSO, 100% Δ7-dafachronic acid;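 active = activation above the mean of all tested compounds plus 3 SD, cut at about 5.5% in these data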;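 also: 100% = response to 3 µM Δ7-dafachronic acid high control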
hgDAF12 agonist: H. glycines DAF-12 receptor agonists, primary screen, cell-based, luminescence, HEK293, GAL4 fusion, UAS-luciferase; Nuclear hormone receptor DAF-12 (Heterodera glycines), GAL4 fusion; HEK293 GAL4-hgDAF12 UAS-luciferase reporter, agonist luminescence; normalized to butyrate control; activation, % at 6.8 µM; hit rate 1.8% among 370,000;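 active = activation above a cutoff set at the mean of all screened compounds plus 3 SD, cut at about 10% in these data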;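 also: 0% = DMSO wells and 100% = sodium butyrate wells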
ssDAF-12 act: S. stercoralis DAF-12 nuclear receptor activators, primary screen, cell-based, luminescence, HEK293, GRIP1 co-expression, lit1-tk-luc; Nuclear hormone receptor DAF-12 (Strongyloides stercoralis); HEK293 ssDAF-12/GRIP1 lit1-tk-luc reporter; % of 3 µM dafachronic acid response; activation, % at 6.8 µM; hit rate 1% among 370,000;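 active = activation above the mean over all tested compounds plus 3 SD, cut at about 0.9% in these data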;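 also: 0% = DMSO-only wells and 100% = 3 µM delta7-dafachronic acid wells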
SMARCA2 activ: SMARCA2 (BRM) function activators, primary screen, cell-based, luminescence, high throughput; activation, % at 9.1 µM; AID 652017, 2013; MG213 cells, MMTV-luciferase reporter, dexamethasone, overnight; hit rate 1% among 370,000; in the data active = activation above about 7.8%;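 also: 0% = vehicle wells and 100% = reference activator wells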
DAX1 inh-2: DAX1 (NR0B1) inhibitors on StAR promoter, primary screen, cell-based, luminescence, SF-1 (NR5A1), full-length DAX-1; inhibition, % at 6.8 µM; HEK293T StAR-luciferase reporter, SF-1/DAX-1 repression relief; hit rate 1.1% among 370,000;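 active = inhibition above the mean over all tested compounds plus 3 SD, cut at about 3.6% in these data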;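 also: 0% = DAX-1 cells with DMSO and 100% = cells lacking DAX-1 with DMSO; higher inhibition means more luminescence from relief of DAX-1 repression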
Numbers without * were called inactive; · = not tested or not shown. Only some compounds are listed: those with a hit (about 4.8% of all), similar ones and a draw of the others.

SMILES	DAX1 inh-1	hcDAF12 agonist	hgDAF12 agonist	ssDAF-12 act	SMARCA2 activ	DAX1 inh-2
CN(C(=O)COC(=O)c1cccnc1Cl)C1CCCCC1	1	3	4	0	3	4.5*
O=C(OCc1ccccc1)N1Cc2ccnnc2CC1c1ccccc1-c1ccc(C(F)(F)F)cc1 (stereo unspecified)	·	-1	-2	-1	-6	0
CCOC(=O)Nc1cc(=O)c([N+](=O)[O-])c(N)[nH]1	·	-1	-2	-1	-3	1
N#CCSc1ccccc1NC(=O)CN1C(=O)C2CC=CCC2C1=O (stereo unspecified)	1	4	5	2.3*	0	-5
CC(NC(=O)Cn1cccc1)c1ccccc1 (stereo unspecified)	1	0	-1	-1	2	4.0*
O=C(NCC(c1ccco1)N1CCN(c2ccccc2)CC1)c1cccs1 (stereo unspecified)	-1	1	0	-1	-1	-1
CCOC(=O)c1cnn(-c2ccccn2)c1N	3	5	6	0	7.9*	3
CCOC(=O)CC[C@H]1CC[C@]2(CCCN(C(=O)c3ccno3)C2)O1	·	-1	-2	-1	-2	0
O=C(c1ccc(Br)s1)N1CCc2ccccc2C1	2	2	2	-1	2	3.9*
Cc1ccc(NC(=O)C2CCN(c3nnc(-n4cccc4)s3)CC2)c(C)c1	·	-1	0	-1	-6	0
COC(=O)[C@]12C[C@H](CC(=O)N3CCSCC3)C(=O)N(Cc3ccc4c(c3)OCO4)C1=C[C@H](C(C)C)O[C@@H]2C1CC1	·	-2	2	-1	-1	0
O=c1c(Cl)cc(Cl)nn1-c1ccccc1	-1	1	0	-2	1	-1
COC(=O)C1=C(C)N(Cc2ccccc2C(F)(F)F)C(=NCc2ccccc2)NC1c1cccc(F)c1 (stereo unspecified)	·	1	-1	-1	-3	0
O=C(Nc1sc2c(c1C(=O)O)CCC2)c1cccs1	2	5.7*	4	-1	3	1
Cc1csc(SCC(=O)NC(=O)c2ccccc2)n1	1	-1	-1	-1	-3	2
CCCCNC(=O)C[C@H]1C[C@@]2(C(=O)OC)C(=C[C@H](C(C)(C)C)O[C@@H]2C)N(Cc2cccc3ccccc23)C1=O	·	-1	-2	-2	-3	-1
CCOC(=O)c1c(N)n[nH]c1-c1ccc(OC)cc1	-1	-1	1	-1	-3	0
CCn1c(=O)[nH]c2ccccc2c1=O	1	0	-3	-1	0	1
CC(C)[C@H](NC(=O)c1ccccc1Cl)C(=O)OCc1cc([N+](=O)[O-])cc2c1OCOC2	-1	-1	-1	1.0*	-2	0
CSc1nc2ccc(NC(=O)c3cc4ccccc4o3)cc2s1	3	2	12*	0	7	3
COc1ccccc1C(=O)NCc1nnc(SCC(=O)Nc2nccs2)n1C	8.3*	3	-1	-1	2	0
COc1ccc(Cc2nnc(SCC(=O)Nc3nc(C)cs3)o2)cc1	1	-1	0	1.0*	1	0
Cc1ccc(-c2nc3ccccc3s2)cc1NC(=O)c1cc(-n2cnnc2)ccc1Cl	0	5	10*	-1	7	2
C[C@H](NC(=O)c1ccco1)C(=O)Nc1cccc([N+](=O)[O-])c1	5.3*	1	3	-2	-4	0
CCCCCCCCN1C(=O)[C@@H](CC(=O)NCc2cccc(C(F)(F)F)c2)C[C@@]2(C(=O)OC)C1=C[C@H](COCc1ccccc1)O[C@@H]2C	·	0	-2	-1	-2	-2
SMILES	DAX1 inh-1	hcDAF12 agonist	hgDAF12 agonist	ssDAF-12 act	SMARCA2 activ	DAX1 inh-2
O=C(CCc1nc2ccccc2c(=O)[nH]1)NCc1ccco1	5.4*	1	-4	-1	1	1
COc1cccc(CC(=O)OCC(=O)Nc2c(C)nn(-c3ccccc3)c2C)c1	7.0*	-1	7	-1	1	0
CCc1ccc(NC(=O)c2cnc3scc(C)n3c2=O)cc1	1	5.8*	10	1.2*	2	3
O=C(NNC(=O)C1CC1c1ccccc1)c1cccc([N+](=O)[O-])c1 (stereo unspecified)	-1	0	1	0	4	0
CC(C)[C@@H]1Cc2[nH]n(C)c(=O)c2[C@H](c2ccc(F)cc2)O1	·	3	-3	0	1	4.1*
C[C@H]1[C@@H](NC(=O)c2ccc(Cl)cc2)CC[C@@]23CCCN2C(=O)CCC[C@@H]13	·	-2	3	-2	·	·
CCN(CC)CCCNC(=O)CSc1nnc(-c2ccncc2)n1-c1ccc(OC)cc1	·	-2	0	0	-3	1
C=c1[nH]cc(C(C)c2c(C)n(C)c3ccccc23)/c1=C/C (stereo unspecified)	·	6.0*	5	0	5	0
O=C(Nc1ccc(N2CCCC2)cc1)c1cccc(Cl)c1	2	6.0*	12*	0	4	3
CC(C)CC(=O)N/C(N)=N/c1nc2ccccc2o1	5.3*	3	9	-1	4	2
CCOc1ccc(N(C(=O)CNC(=O)c2ccco2)C(C(=O)NC2CCCC2)c2cccnc2)cc1 (stereo unspecified)	5.9*	1	4	-1	1	1
CCN(C)C1CN(Cc2cn(Cc3ccc(C(F)(F)F)cc3)nn2)S(=O)(=O)C1 (stereo unspecified)	·	1	-2	-1	-6	4.1*
CC(=O)Nc1sc2c(c1-c1nc3ccccc3s1)CCOC2	·	-1	4	-2	·	·
